From PubChem BioAssay (EPA / NIEHS)
“And” between values parts separate entries of the source, which are not always exact repeats. Identical values can stand only once. Results filed as inconclusive are left out. Some structures have more than one record in an assay (separate samples or runs), and their calls can disagree. The source made the active and inactive calls. Rule for the calls, unless noted: active = hit-call score of the fitted dose curve at least 0.9, where 1 is the maximum; inconclusive = response in the unintended direction; inactive = score below 0.9.

Legend:
[1] = target: Nuclear receptor subfamily 1 group I member 2 (Mus musculus) (UniProt O54915); test: ATG_mPXR_XSP2: Attagene TRANS-FACTORIAL Multi-Species (XSP1) HepG2 Assay for mouse Pregnane X Receptor (PXR) (AID 2283831)
Nuclear receptor subfamily 1 group I member 2 (Mus musculus), sequence (O54915 whole entry, looked up, the tested form may be a part): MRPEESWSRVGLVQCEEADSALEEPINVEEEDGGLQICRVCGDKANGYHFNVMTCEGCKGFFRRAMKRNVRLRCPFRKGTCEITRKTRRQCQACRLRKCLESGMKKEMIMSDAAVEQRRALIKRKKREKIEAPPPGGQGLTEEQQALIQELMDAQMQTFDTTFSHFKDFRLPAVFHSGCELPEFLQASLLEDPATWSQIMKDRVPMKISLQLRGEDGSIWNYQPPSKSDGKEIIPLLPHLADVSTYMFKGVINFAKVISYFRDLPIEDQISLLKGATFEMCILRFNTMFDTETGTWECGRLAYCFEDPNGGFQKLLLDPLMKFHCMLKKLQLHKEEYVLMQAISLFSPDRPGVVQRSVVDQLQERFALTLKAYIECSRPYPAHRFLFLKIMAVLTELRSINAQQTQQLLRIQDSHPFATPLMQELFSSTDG
Method in brief: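 HepG2 cells transiently transfected with GAL4-UAS reporter units expressing chimeric NR-GAL4 proteins; reporter mRNA measured 24 h after dosing by RT-PCR with 6-FAM labelling and capillary electrophoresis, gain of signal relative to DMSO.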

[2] = test system: zebrafish Peroxisome Proliferator-activated Receptor gamma (PPARg), gene 557037; test: ATG_zfPPARg_XSP2: Attagene TRANS-FACTORIAL Multi-Species (XSP2) HepG2 Assay for zebrafish Peroxisome Proliferator-activated Receptor gamma (PPARg) (AID 2283833);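 note: actives increase reporter signal over DMSO so AC50 reflects activation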
Method in brief: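 HepG2 cells transiently transfected with GAL4-UAS reporter units expressing a zebrafish PPARg–GAL4 chimera; compound exposure 24 h. Reporter mRNA quantified by RT-PCR with fluorescent labelling and capillary electrophoresis; gain of signal fitted relative to DMSO baseline.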

[3] = ATG_M_61_XSP2: Attagene TRANS-FACTORIAL Multi-Species (XSP2) HepG2 Assay for M61 Transcription Factor (Internal Marker) (AID 2283835; active = hit-call score of the fitted dose curve at least 0.9, where 1 is the maximum; inactive = score below 0.9;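 note: active means a rise in signal above the DMSO baseline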)
Method in brief: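 Internal background marker, read as RT-PCR/capillary-electrophoresis reporter mRNA 24 h post-dose in transiently transfected HepG2 cells. Androgen receptor stimulated with 3 nM 6-alpha-fluorotestosterone plus 1.5 nM norgestrel; gain of signal versus DMSO analysed.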

[4] = test system: Sodium/Iodide Symporter (NIS), SLC5A5 (gene 6528); test: CPHEA_Stoker_NIS_Inhibition_RAIU: CPHEA's Radioactive Iodide Uptake (RAIU) Assay for Sodium/Iodide Symporter (NIS) Inhibition, Stoker and Laws Labs (AID 2283841)
Method in brief: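 Test chemicals, six concentrations from 0.001 to 100uM in 0.5% DMSO, were co-incubated with carrier-free 125I (final 329pM) on hNIS-HEK293T-EPA monolayers in pH 7.4 HEPES-buffered HBSS. Plates stood 2 hours at room temperature, then were washed cold and counted.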

[5] = CPHEA_Stoker_NIS_Cytotoxicity: Cytotoxicity Assessment for CPHEA's Radioactive Iodide Uptake (RAIU) Assay for Sodium/Iodide Symporter (NIS) Inhibition, Stoker and Laws Labs (AID 2283897);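 for AC50: active means loss of ATP signal versus DMSO meaning cytotoxicity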
Method in brief: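 Viability in hNIS-HEK293T-EPA cells is scored as a drop in luciferase-detected ATP following 2-hour room-temperature exposure (0.001–100uM; triplicate wells, three cell passages), with DMSO as negative control.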

[6] = target: zebrafish Thyroid Hormone Receptor alpha (TRa), thraa (gene 30670) (UniProt Q98867); test: ATG_zfTRa_XSP2: Attagene TRANS-FACTORIAL Multi-Species (XSP1) HepG2 Assay for zebrafish Thyroid Hormone Receptor alpha (TRa) (AID 2283832);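 note: actives raise zebrafish TRa-Gal4 reporter transcript above DMSO baseline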
zebrafish Thyroid Hormone Receptor alpha (TRa), thraa (gene 30670), sequence (Q98867 whole entry, looked up, the tested form may be a part): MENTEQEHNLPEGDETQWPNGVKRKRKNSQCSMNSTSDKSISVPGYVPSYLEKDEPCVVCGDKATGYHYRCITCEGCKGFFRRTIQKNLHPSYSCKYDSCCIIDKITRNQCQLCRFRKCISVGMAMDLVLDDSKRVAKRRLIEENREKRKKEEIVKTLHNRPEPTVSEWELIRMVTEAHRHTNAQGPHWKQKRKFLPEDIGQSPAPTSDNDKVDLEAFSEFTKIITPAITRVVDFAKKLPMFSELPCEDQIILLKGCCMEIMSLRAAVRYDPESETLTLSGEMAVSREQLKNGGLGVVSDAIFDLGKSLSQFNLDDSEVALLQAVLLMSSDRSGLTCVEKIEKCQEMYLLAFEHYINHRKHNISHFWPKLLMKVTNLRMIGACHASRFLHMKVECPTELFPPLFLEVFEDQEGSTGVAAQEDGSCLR
Method in brief: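 Chimeric zebrafish TRa-Gal4 activity read in transfected human HepG2 as GAL4-UAS reporter transcripts, 24 h post-dose, via RT-PCR with labeled primer extension and capillary electrophoresis. Medium also carries 3 nM 6-alpha-fluorotestosterone and 1.5 nM norgestrel; DMSO baseline.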

[7] = test system: turtle Thyroid Hormone Receptor, alpha (TRa), gene 101949057; test: ATG_trTRa_XSP2: Attagene TRANS-FACTORIAL Multi-Species (XSP1) HepG2 Assay for turtle Thyroid Hormone Receptor, alpha (TRa) (AID 2283834);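 note: hits raise reporter mRNA over the DMSO baseline so AC50 marks activators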
Method in brief: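 HepG2 cells transiently transfected with multiplexed GAL4-UAS reporter units expressing chimeric NR-Gal4 proteins were dosed for 24 hours. Reporter mRNA was quantified by RT-PCR with 6-FAM labelling and capillary electrophoresis, gain of signal scored against DMSO.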

[8] = target: human Thyroid hormone Receptor alpha (TRa), THRA (gene 7067) (UniProt P10827); test: ATG_hTRa_XSP2: Attagene TRANS-FACTORIAL Multi-Species (XSP2) HepG2 Assay for human Thyroid hormone Receptor alpha (TRa) (AID 2283838)
human Thyroid hormone Receptor alpha (TRa), THRA (gene 7067), sequence (P10827 whole entry, looked up, the tested form may be a part): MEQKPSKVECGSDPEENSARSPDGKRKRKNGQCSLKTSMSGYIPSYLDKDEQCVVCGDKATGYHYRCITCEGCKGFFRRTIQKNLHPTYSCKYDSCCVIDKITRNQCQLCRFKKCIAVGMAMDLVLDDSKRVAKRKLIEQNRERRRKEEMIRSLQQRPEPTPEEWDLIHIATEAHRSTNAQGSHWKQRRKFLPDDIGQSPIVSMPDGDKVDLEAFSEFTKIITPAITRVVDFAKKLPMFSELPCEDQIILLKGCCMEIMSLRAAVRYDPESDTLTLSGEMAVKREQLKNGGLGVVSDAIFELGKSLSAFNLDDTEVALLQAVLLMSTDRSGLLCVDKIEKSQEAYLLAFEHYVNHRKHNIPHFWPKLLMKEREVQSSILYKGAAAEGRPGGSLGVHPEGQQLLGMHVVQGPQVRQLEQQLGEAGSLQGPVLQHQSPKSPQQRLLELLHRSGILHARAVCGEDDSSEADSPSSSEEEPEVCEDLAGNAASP
Method in brief: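 Reporter transcripts were read by RT-PCR with fluorescent primer extension, HpaI digestion and capillary electrophoresis. These came from HepG2 cells carrying multiplexed TRa-Gal4 TRANS constructs, harvested 24 hours after dosing. The medium also held 6-alpha-fluorotestosterone (3 nM) and norgestrel (1.5 nM), and increases were fitted against DMSO.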

[9] = target: human Thyroid hormone Receptor beta (TRb), THRB (gene 7068) (UniProt P10828); test: ATG_hTRb_XSP2: Attagene TRANS-FACTORIAL Multi-Species (XSP2) HepG2 Assay for human Thyroid hormone Receptor beta (TRb) (AID 2283840);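 note: actives raise reporter mRNA so potency reflects agonist-like gain of signal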
human Thyroid hormone Receptor beta (TRb), THRB (gene 7068), sequence (P10828 whole entry, looked up, the tested form may be a part): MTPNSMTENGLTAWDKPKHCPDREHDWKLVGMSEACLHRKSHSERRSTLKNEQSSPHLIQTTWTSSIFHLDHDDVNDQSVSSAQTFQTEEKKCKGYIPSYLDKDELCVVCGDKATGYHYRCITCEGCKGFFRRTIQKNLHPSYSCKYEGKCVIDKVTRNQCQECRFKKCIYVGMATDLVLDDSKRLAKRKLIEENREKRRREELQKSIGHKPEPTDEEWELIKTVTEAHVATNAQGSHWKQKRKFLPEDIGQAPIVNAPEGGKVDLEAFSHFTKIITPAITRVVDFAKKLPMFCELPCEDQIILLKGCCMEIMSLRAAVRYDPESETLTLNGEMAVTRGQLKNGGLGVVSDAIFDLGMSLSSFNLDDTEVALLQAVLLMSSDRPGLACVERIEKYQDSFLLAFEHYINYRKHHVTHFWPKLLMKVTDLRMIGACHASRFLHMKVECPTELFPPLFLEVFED
Method in brief: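 HepG2 cells were transiently transfected with GAL4-UAS multiplexed reporter units expressing chimeric NR-Gal4 proteins, dosed 24 h; reporter mRNA was quantified by RT-PCR, fluorescent labeling, HpaI digestion and capillary electrophoresis, fitted for gain of signal versus DMSO.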

[10] = target: zebrafish Thyroid Hormone Receptor beta (TRb), thrb (gene 30607) (UniProt Q9PVE4); test: ATG_zfTRb_XSP2: Attagene TRANS-FACTORIAL Multi-Species (XSP1) HepG2 Assay for zebrafish Thyroid Hormone Receptor beta (TRb) (AID 2283836);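 for AC50: potency for induction of reporter signal above DMSO so agonist direction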
zebrafish Thyroid Hormone Receptor beta (TRb), thrb (gene 30607), sequence (Q9PVE4 whole entry, looked up, the tested form may be a part): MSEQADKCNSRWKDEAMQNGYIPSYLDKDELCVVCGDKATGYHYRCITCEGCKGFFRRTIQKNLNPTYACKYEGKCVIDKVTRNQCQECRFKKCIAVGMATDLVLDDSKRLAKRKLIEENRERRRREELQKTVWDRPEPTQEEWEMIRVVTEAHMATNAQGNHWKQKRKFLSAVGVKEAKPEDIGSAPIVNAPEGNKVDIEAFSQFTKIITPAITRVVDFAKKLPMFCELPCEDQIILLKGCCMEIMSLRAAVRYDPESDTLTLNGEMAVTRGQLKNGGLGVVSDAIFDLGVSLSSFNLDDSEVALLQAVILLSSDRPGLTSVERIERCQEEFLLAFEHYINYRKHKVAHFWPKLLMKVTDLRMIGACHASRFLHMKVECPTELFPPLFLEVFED
Method in brief: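 Reporter transcripts measured by RT-PCR, 6-FAM labelling, HpaI digestion and capillary electrophoresis after 24 h chemical exposure. Human HepG2 cells carry an exogenous zebrafish TRb-GAL4 chimera; medium included 3 nM 6-alpha-fluorotestosterone plus 1.5 nM norgestrel.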

[11] = CEETOX_H295R_11DCORT_noMTC: CeeTox H295R High-throughput Steroidogenesis Assay for 11-Deoxycortisol (11DCORT), maximum tolerated concentration (MTC) filtered results only (AID 2283911; active = hit-call score of the fitted dose curve at least 0.9, where 1 is the maximum; inactive = score below 0.9); settings: actives raise or lower the signal
Method in brief: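 HPLC-MS/MS read-out of 11-deoxycortisol after MTBE extraction of H295R medium. Cells: forskolin 10 uM pre-stimulation 48 h, chemical 48 h, 0.1% DMSO final. Bidirectional fit vs DMSO baseline; no MTC filtering.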

[12] = CEETOX_H295R_OHPREG_noMTC: CeeTox H295R High-throughput Steroidogenesis Assay for OH-Pregnenolone (OHPREG), maximum tolerated concentration (MTC) filtered results only (AID 2283912; active = hit-call score of the fitted dose curve at least 0.9, where 1 is the maximum; inactive = score below 0.9); settings: actives raise or lower the signal
Method in brief: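 Medium 17alpha-hydroxypregnenolone quantified by reverse-phase HPLC-MS/MS after 48 h chemical exposure of forskolin-prestimulated (10 uM, 48 h) H295R, 0.1% DMSO final. Fitting bidirectional relative to DMSO; no maximum-tolerated-concentration filtering applied.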

[13] = CEETOX_H295R_OHPROG_noMTC: CeeTox H295R High-throughput Steroidogenesis Assay for OH-Progesterone (OHPROG), maximum tolerated concentration (MTC) filtered results only (AID 2283914; active = hit-call score of the fitted dose curve at least 0.9, where 1 is the maximum; inactive = score below 0.9); settings: actives raise or lower the signal
Method in brief: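 After 48 h forskolin (10 uM) prestimulation, H295R adrenal cells received test chemical in 0.1% DMSO for 48 h. Medium 17alpha-hydroxyprogesterone was MTBE-extracted and measured by HPLC-MS/MS; gain or loss relative to DMSO, no MTT-based MTC filtering.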

[14] = CEETOX_H295R_CORTISOL_noMTC: CeeTox H295R High-throughput Steroidogenesis Assay for Cortisol, maximum tolerated concentration (MTC) filtered results only (AID 2283916; active = hit-call score of the fitted dose curve at least 0.9, where 1 is the maximum; inactive = score below 0.9); settings: actives raise or lower the signal
Method in brief: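 Cortisol secretion measured by LC-MS/MS after 48 h chemical treatment (final 0.1% DMSO) of forskolin-primed (10 uM, 48 h) H295R cells; gain or loss fitted relative to DMSO, without maximum-tolerated-concentration filtering.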

[15] = CEETOX_H295R_CORTIC_noMTC: CeeTox H295R High-throughput Steroidogenesis Assay for Corticosterone (CORTIC), maximum tolerated concentration (MTC) filtered results only (AID 2283917; active = hit-call score of the fitted dose curve at least 0.9, where 1 is the maximum; inactive = score below 0.9); settings: actives raise or lower the signal
Method in brief: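 Human adrenal H295R cells were prestimulated 48 h with 10 uM forskolin, then exposed 48 h to chemical in 0.1% DMSO. Medium corticosterone was MTBE-extracted and quantified by HPLC-MS/MS; bidirectional fits versus DMSO, concentrations not MTC-filtered.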

[16] = CEETOX_H295R_DOC_noMTC: CeeTox H295R High-throughput Steroidogenesis Assay for DOC, maximum tolerated concentration (MTC) filtered results only (AID 2283918; active = hit-call score of the fitted dose curve at least 0.9, where 1 is the maximum; inactive = score below 0.9); settings: actives raise or lower the signal
Method in brief: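 11-Deoxycorticosterone secreted by human adrenal H295R cells quantified by HPLC-MS/MS after 48 h chemical exposure (0.1% DMSO), following 48 h 10 uM forskolin prestimulation. Concentrations not filtered by MTT-derived MTC; bidirectional fitting.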

[17] = CEETOX_H295R_PROG_noMTC: CeeTox H295R High-throughput Steroidogenesis Assay for Progesterone (PROG), maximum tolerated concentration (MTC) filtered results only (AID 2283920; active = hit-call score of the fitted dose curve at least 0.9, where 1 is the maximum; inactive = score below 0.9); settings: actives raise or lower the signal
Method in brief: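 Progesterone secreted into medium was measured by HPLC-MS/MS after MTBE extraction, following 48 h chemical exposure (0.1% DMSO) of forskolin-prestimulated (10 uM, 48 h) H295R adrenal cells. Gain or loss fitted against DMSO; no MTC filtering.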

[18] = CEETOX_H295R_ESTRADIOL_noMTC: CeeTox H295R High-throughput Steroidogenesis Assay for Estradiol, maximum tolerated concentration (MTC) filtered results only (AID 2283919; active = hit-call score of the fitted dose curve at least 0.9, where 1 is the maximum; inactive = score below 0.9); settings: actives raise or lower the signal
Method in brief: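 Readout: dansyl-derivatized estradiol quantified by LC-MS/MS in medium from H295R cells dosed 48 h (0.1% DMSO) following 48 h forskolin (10 uM) prestimulation. Gain or loss of signal fitted against DMSO; no MTC filtering applied.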

[19] = CEETOX_H295R_ESTRONE_noMTC: CeeTox H295R High-throughput Steroidogenesis Assay for Estrone, maximum tolerated concentration (MTC) filtered results only (AID 2283921; active = hit-call score of the fitted dose curve at least 0.9, where 1 is the maximum; inactive = score below 0.9); settings: actives raise or lower the signal
Method in brief: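 Estrone in spent medium, quantified by tandem MS following dansyl chloride derivatization, after 48 h chemical exposure (0.1% DMSO) of forskolin-prestimulated (10 uM, 48 h) H295R cells; concentrations not MTC-filtered, bidirectional fit against DMSO.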

Measured: AC50

O=S(=O)(O)C(F)(F)C(F)(F)C(F)(F)C(F)(F)C(F)(F)C(F)(F)C(F)(F)C(F)(F)F
inactive: [1] | [2] | [3] | [4] | [5]

COc1nn(CSP(=S)(OC)OC)c(=O)s1
inactive: [4] | [5]

COP(=S)(OC)Oc1ccc(SC)c(C)c1
active: [1] 1.94 µM
inactive: [6] | [2] | [7] | [3] | [8] | [9] | [4] | [5]

Oc1ccc(Cl)cc1Cc1ccccc1
inactive: [1] | [2] | [7] | [3] | [8] | [9]
active: [10] 10 µM | [4] 50 µM and 11.2 µM and 21.7 µM | [5] 24.9 µM and 50 µM

C#CCN1C(=O)COc2cc(F)c(N3C(=O)C4=C(CCCC4)C3=O)cc21
active: [4] 50 µM | [5] 50 µM

CCCN(CCC)c1c([N+](=O)[O-])cc(C(F)(F)F)cc1[N+](=O)[O-]
active: [1] 1.88 µM
inactive: [6] | [3] | [10] | [4] | [5]

CCC(C)Nc1c([N+](=O)[O-])cc(C(C)(C)C)cc1[N+](=O)[O-] (centres undefined)
inactive: [4] | [5]

CCS(=O)(=O)c1cccnc1S(=O)(=O)NC(=O)Nc1nc(OC)cc(OC)n1
active: [16] 7.07 µM | [17] 16.7 µM
inactive: [11] | [12] | [13] | [14] | [15]

CCC(C)(NC(=O)c1cc(Cl)c(C)c(Cl)c1)C(=O)CCl (centres undefined)
inactive: [5]
active: [4] 31.4 µM

O=C(Nc1ccccc1)Nc1cnns1
active: [11] 35.2 µM | [12] 14.3 µM | [13] 37.8 µM | [14] 41.7 µM | [15] 31.8 µM | [16] 25.4 µM | [17] 34.7 µM
inactive: [4] | [18] | [19]

CCOCN(C(=O)CCl)c1c(C)cccc1CC
active: [1] 5.1 µM
inactive: [10] | [9]

O=C(O)C(F)(F)C(F)(F)C(F)(F)C(F)(F)C(F)(F)C(F)(F)C(F)(F)F
inactive: [2] | [3] | [10] | [9] | [4]

CCN(CC)C(=O)SCc1ccc(Cl)cc1
inactive: [5]
active: [4] 50 µM
